PubChem BioAssay AID1159580 (chemical genetic matrix, 2015)
Values joined by “and” are separate entries in the source; they are usually repeats but may differ in a detail not shown here. Identical values can stand only once. About 2,000 (36%) of roughly 5,500 compounds were called active. Roughly 18% stayed inconclusive and do not appear here. Cut-off read from the data, not from the text of the source: active = normalized growth mostly below about 0.91 (no sharp cut-off); inconclusive = no clear call, values can overlap the other calls; inactive = mostly above about 0.92. The list shows a part of the results.

Assay: chemical genetic growth profiling, strain panel (AID 1159580);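 note: tested at 20 µM; growth read once vehicle control cultures reached saturation at 30 °C; 1 = growth at the plate median or of vehicle wells; lower values mean less growth of the strain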
Details: S. cerevisiae deletion strains, growth OD

Measured: normalized growth

NC(=NCCCCCCN=C(N)N=C(N)Nc1ccc(Cl)cc1)N=C(N)Nc1ccc(Cl)cc1
active: locus YAL013W, strain DEP1, hits give low values 0.056 | locus YAL021C, strain ccr4, hits give low values 0.0662 | locus YAL026C, strain drs2, hits give low values 0.0626 | locus YAL030W, strain snc1, hits give low values 0.0546 | locus YBL061C, strain skt5, hits give low values 0.058 | locus YBR009C, strain hhf1, hits give low values 0.0582 | locus YBR021W, strain FUR4, hits give low values 0.0878 | locus YBR023C, strain chs3, hits give low values 0.0607 | locus YBR171W, strain sec66, hits give low values 0.0764 | locus YBR229C, strain ROT2, hits give low values 0.0485 | locus YBR231C, strain swc5, hits give low values 0.0617 | locus YBR279W, strain paf1, hits give low values 0.057 | locus YCL011C, strain gbp2, hits give low values 0.0584 | locus YCL016C, strain dcc1, hits give low values 0.0623 | locus YCL029C, strain bik1, hits give low values 0.0646 | locus YCL061C, strain MRC1, hits give low values 0.064 | locus YCL069W, strain vba3, hits give low values 0.0598 | locus YCR088W, strain abp1, hits give low values 0.0598 | locus YDL005C, strain med2, hits give low values 0.0712 | locus YDL035C, strain GPR1, hits give low values 0.0531 | locus YDL040C, strain nat1, hits give low values 0.0593 | locus YDL074C, strain BRE1, hits give low values 0.0847 | locus YDL101C, strain DUN1, hits give low values 0.0564 | locus YDL134C, strain PPH21, hits give low values 0.049 | locus YDL185W, strain tfp1, hits give low values 0.0606 | locus YDL192W, strain arf1, hits give low values 0.0624 | locus YDR001C, strain nth1, hits give low values 0.0588 | locus YDR069C, strain doa4, hits give low values 0.0603 | locus YDR101C, strain arx1, hits give low values 0.0584 | locus YDR137W, strain rgp1, hits give low values 0.0872 | locus YDR150W, strain NUM1, hits give low values 0.0563 | locus YDR159W, strain sac3, hits give low values 0.0896 | locus YDR162C, strain NBP2, hits give low values 0.0503 | locus YDR195W, strain ref2 0.121 | locus YDR297W, strain sur2, hits give low values 0.0547 | locus YDR318W, strain mcm21, hits give low values 0.0658 | locus YDR334W, strain swr1, hits give low values 0.0626 | locus YDR335W, strain msn5, hits give low values 0.0581 | locus YDR388W, hits give low values 0.0574 | locus YDR392W, strain spt3, hits give low values 0.0798 | locus YDR502C, strain sam2, hits give low values 0.0629 | locus YEL003W, strain gim4, hits give low values 0.0531 | locus YEL037C, strain rad23, hits give low values 0.0554 | locus YEL061C, strain CIN8 (second series), hits give low values 0.0594 | locus YEL061C, strain CIN8, hits give low values 0.0488 | locus YER015W, strain faa2, hits give low values 0.0825 | locus YER016W, strain bim1, hits give low values 0.058 | locus YER110C, hits give low values 0.0744 | locus YER111C, strain swi4, hits give low values 0.0705 | locus YER155C, strain BEM2 (second series), hits give low values 0.087 | locus YER155C, strain BEM2, hits give low values 0.0622 | locus YER167W, strain BCK2, hits give low values 0.0527 | locus YFR010W, strain ubp6, hits give low values 0.0674 | locus YGL078C, strain dbp3, hits give low values 0.65 | locus YGL086W, strain mad1, hits give low values 0.0564 | locus YGL167C, strain pmr1, hits give low values 0.0727 | locus YGL173C, strain kem1, hits give low values 0.0668 | locus YGL227W, strain vid30, hits give low values 0.0612 | locus YGL240W, strain doc1, hits give low values 0.0747 | locus YGL248W, strain PDE1, hits give low values 0.0464 | locus YGL253W, strain hxk2, hits give low values 0.0538 | locus YGR078C, strain PAC10, hits give low values 0.0508 | locus YGR135W, strain pre9, hits give low values 0.0694 | locus YGR229C, strain SMI1, hits give low values 0.0582 | locus YGR252W, strain gcn5, hits give low values 0.146 | locus YHR013C, strain ard1, hits give low values 0.103 | locus YHR027C, strain rpn1, hits give low values 0.058 | locus YHR030C, strain SLT2, hits give low values 0.051 and 0.102 | locus YHR079C, strain IRE1 (second series), hits give low values 0.0602 | locus YHR079C, strain IRE1, hits give low values 0.112 | locus YHR094C, strain hxt1, hits give low values 0.0587 | locus YHR129C, strain ARP1, hits give low values 0.0541 | locus YHR142W, strain chs7, hits give low values 0.0756 | locus YHR200W, strain rpn10, hits give low values 0.0614 | locus YIL066C, strain RNR3, hits give low values 0.0507 | locus YIL073C, strain SPO22, hits give low values 0.128 | locus YIL125W, strain kgd1, hits give low values 0.898 | locus YIR030C, strain dcg1, hits give low values 0.0593 | locus YJL092W, strain hpr5, hits give low values 0.0573 | locus YJL095W, strain BCK1 (second series), hits give low values 0.0565 | locus YJL095W, strain BCK1, hits give low values 0.0587 and 0.0988 | locus YJL115W, strain asf1, hits give low values 0.0702 | locus YJL129C, strain trk1, hits give low values 0.0784 | locus YJL134W, strain LCB3, hits give low values 0.0499 | locus YJL154C, strain vps35, hits give low values 0.0596 | locus YJL164C, strain tpk1, hits give low values 0.0644 | locus YJL166W, strain qcr8, hits give low values 0.0585 | locus YJL168C, strain set2, hits give low values 0.059 | locus YJL187C, strain SWE1 (second series), hits give low values 0.0495 | locus YJR043C, strain POL32, hits give low values 0.0601 | locus YJR066W, strain TOR1, hits give low values 0.00766
